{"source": "ChEMBL document CHEMBL3988442", "about": "“University of Dundee, Small-Polar-MMV Screening Library” (2021)", "data": [{"molecular_target": "T1, Aspartate--tRNA(Asp/Asn) ligase (Mycobacterium tuberculosis (strain ATCC 25618 / H37Rv)) (UniProt P9WFW3)", "T1 sequence (whole entry)": "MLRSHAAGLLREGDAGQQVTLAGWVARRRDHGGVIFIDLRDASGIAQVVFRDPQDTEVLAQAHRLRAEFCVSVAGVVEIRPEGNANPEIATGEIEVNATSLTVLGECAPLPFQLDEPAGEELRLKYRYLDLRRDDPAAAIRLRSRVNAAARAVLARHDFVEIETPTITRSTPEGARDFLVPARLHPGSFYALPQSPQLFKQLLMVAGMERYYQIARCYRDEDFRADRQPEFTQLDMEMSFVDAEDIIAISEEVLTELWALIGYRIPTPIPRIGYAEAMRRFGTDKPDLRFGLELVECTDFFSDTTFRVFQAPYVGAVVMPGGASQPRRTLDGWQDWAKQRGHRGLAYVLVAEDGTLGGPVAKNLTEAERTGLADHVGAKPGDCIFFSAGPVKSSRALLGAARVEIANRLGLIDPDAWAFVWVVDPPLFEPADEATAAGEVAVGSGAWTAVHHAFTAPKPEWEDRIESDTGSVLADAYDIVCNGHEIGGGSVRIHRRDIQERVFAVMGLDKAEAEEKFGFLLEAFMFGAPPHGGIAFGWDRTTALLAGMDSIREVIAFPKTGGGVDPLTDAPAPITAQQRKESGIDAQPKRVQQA", "experiment": "Assay for Asp RNA synthetase-1 from Mycobacterium tuberculosis", "format": "functional", "parameters": "scale not given: in the data most compounds retested in dose-response had high values", "details": "30 µM", "units": {"Percent Effect": "%"}, "values": [{"smiles": "Cc1nc(C2CCN(C(=O)CO)CC2)cc(N2CCOCC2)n1", "Percent Effect": -1.91}, {"smiles": "O=C1CO[C@@H]2CN(S(=O)(=O)c3ccccc3)C[C@H]2N1CC1CC1", "Percent Effect": 5.5}, {"smiles": "CCN1CCN(C(=O)c2ccn(C)c(=O)c2)CC1", "Percent Effect": 2.87}, {"smiles": "CC(C)N1CCO[C@H]2CN(C(=O)c3ccc(N(C)C)cc3)C[C@H]21", "Percent Effect": 2.49}, {"smiles": "O=C(c1cnoc1)N1CCC[C@]2(C[C@H](Oc3ncccc3F)CO2)C1", "Percent Effect": -2.03}, {"smiles": "CNC(=O)CS(=O)(=O)Cc1cc(Cl)c2c(c1)OCCCO2", "Percent Effect": 0.857}, {"smiles": "COc1cc2cc(C(=O)N[C@@H](C)C(=O)O)n(C)c2c(OC)c1OC", "Percent Effect": -3.11}, {"smiles": "O=C(c1ccccn1)N1C[C@@H]2CC[C@H](C1)N(C(=O)CCc1cccs1)C2", "Percent Effect": 12}, {"smiles": "Cn1cnc2c1CCN(CCCc1ccccc1)C2", "Percent Effect": 1.13}, {"smiles": "Cc1nc(CN(C)C2CCN(CC(=O)N3CCOCC3)C2)no1", "note": "(stereo not given)", "Percent Effect": 5.36}, {"smiles": "CC(C)Cc1cc(C(=O)NCc2nnc[nH]2)[nH]n1", "Percent Effect": 1.11}, {"smiles": "CCn1nc(C)c2nnn(CC(=O)Nc3c(C)cccc3C)c(=O)c21", "Percent Effect": -2.79}, {"smiles": "Cc1nc(-c2ccccc2F)sc1C(=O)N1CCN(C)CC1", "Percent Effect": 1.4}, {"smiles": "CN(C)Cc1nnc(C2CCN(c3nccc(N)n3)CC2)n1C1CC1", "Percent Effect": 2.12}, {"smiles": "Cc1cnc(CN(C)C2CCN(CCc3cnn(C)c3)C2)o1", "note": "(stereo not given)", "Percent Effect": -2.22}, {"smiles": "COc1ccccc1OCC(=O)NS(=O)(=O)c1ccccc1Br", "Percent Effect": 5.46}, {"smiles": "CCc1ccccc1-n1nnc(C(=O)O)c1-c1ccccn1", "Percent Effect": 6.47}, {"smiles": "CCn1nnc2cc(C(=O)N3CCCC3Cn3cc(C)cn3)ccc21", "note": "(stereo not given)", "Percent Effect": -2.54}, {"smiles": "Cc1nc(CC(=O)N2CCC[C@H]2c2nc(C(C)C)no2)cs1", "Percent Effect": -2.23}, {"smiles": "COc1c(CNCc2ccc(N(C)C)nc2)c(C(C)C)nn1C", "Percent Effect": 0.0333}, {"smiles": "CC(C)c1cc(C(=O)NCCN2CCCS2(=O)=O)n[nH]1", "Percent Effect": -5.19}, {"smiles": "CCc1nc(CN(C)C2CCN(CCn3cc(C#N)cn3)C2)no1", "note": "(stereo not given)", "Percent Effect": 9.06}, {"smiles": "Cc1cc(OCC(=O)NC(C)c2ccc(N3CCOCC3)cc2)no1", "note": "(stereo not given)", "Percent Effect": 5.44}, {"smiles": "NC(=O)COc1cccc(C(=O)Nc2cnc3n2CCCC3)c1", "Percent Effect": -0.557}, {"smiles": "Cc1nc(CN(C)C2CCN(CCCOc3ccccc3)C2)no1", "note": "(stereo not given)", "Percent Effect": 2.8}, {"smiles": "CC1(C)CN(C(=O)NCCc2ccn(-c3ccccc3)n2)CCO1", "Percent Effect": 2.57}, {"smiles": "O=C(Cc1ccccc1F)N1CCN(C(=O)c2cccc(F)c2)CC1", "Percent Effect": 23.6}, {"smiles": "c1ccc(-c2noc3c2CN(CC2CC2)CC3)cc1", "Percent Effect": 4.77}, {"smiles": "Cc1noc2ncc(C(=O)N3CCCC3c3ccncc3)cc12", "note": "(stereo not given)", "Percent Effect": -7.22}, {"smiles": "Cc1ccc(C(=O)N2CCC3(CC2)CCN(CCN(C)C)C3=O)cn1", "Percent Effect": -4}, {"smiles": "Cc1noc2ncc(C(=O)N3CCCC3c3cnn(C)c3)cc12", "note": "(stereo not given)", "Percent Effect": 3.4}, {"smiles": "Cc1nc[nH]c1CN1C[C@@H]2CC[C@H](C1)N(C(=O)CCNS(C)(=O)=O)C2", "Percent Effect": -4.9}, {"smiles": "Cc1cccn2c(=O)cc(OC(=O)c3ccccc3)nc12", "Percent Effect": -3.21}, {"smiles": "CC(C(=O)NCc1ccnc(N(C)C)c1)n1cncn1", "note": "(stereo not given)", "Percent Effect": 0.0335}, {"smiles": "CN(C)S(=O)(=O)N1CC[C@]2(C[C@H](Oc3ncccc3F)CO2)C1", "Percent Effect": 2.03}, {"smiles": "Cc1nc(C)c(C(=O)N2CCCC2c2nnc3n2CCCCC3)s1", "note": "(stereo not given)", "Percent Effect": -7.53}, {"smiles": "CN1CCCN(C(=O)NCc2csc(Br)c2)CC1", "Percent Effect": 0.175}, {"smiles": "CCOC(=O)CCC(=O)NC(C)c1ccc(NC(=O)CC)cc1", "note": "(stereo not given)", "Percent Effect": -8.03}, {"smiles": "CCC1c2ccsc2CCN1C(=O)NCc1cc[nH]n1", "note": "(stereo not given)", "Percent Effect": -1.83}, {"smiles": "Cn1ccnc1CN1CCC2(CC(=O)N(c3cccc(F)c3)C2)C1", "note": "(stereo not given)", "Percent Effect": 6.19}]}]}
